Test results reported in the supplement of paper PMC10849652.
Of roughly 7,900 targets only a part is listed; those with a hit were picked by preference. About 0.6% of all pairs of compound and target were hits. Values without a mark were called inactive.

Chain of UniProt Q9Y383 (Q9Y383 whole entry, looked up): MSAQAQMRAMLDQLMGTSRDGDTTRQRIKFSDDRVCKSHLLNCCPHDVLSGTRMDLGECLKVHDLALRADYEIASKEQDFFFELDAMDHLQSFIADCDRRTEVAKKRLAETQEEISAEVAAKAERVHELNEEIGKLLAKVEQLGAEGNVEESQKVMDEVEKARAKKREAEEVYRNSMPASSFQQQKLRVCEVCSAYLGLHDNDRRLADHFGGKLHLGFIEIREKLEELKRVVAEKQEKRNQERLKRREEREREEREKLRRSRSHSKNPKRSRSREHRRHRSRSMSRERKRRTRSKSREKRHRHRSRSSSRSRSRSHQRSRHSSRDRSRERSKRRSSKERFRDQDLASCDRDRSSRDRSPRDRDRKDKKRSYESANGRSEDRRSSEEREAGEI
Chain of UniProt P20700 (P20700 whole entry, looked up): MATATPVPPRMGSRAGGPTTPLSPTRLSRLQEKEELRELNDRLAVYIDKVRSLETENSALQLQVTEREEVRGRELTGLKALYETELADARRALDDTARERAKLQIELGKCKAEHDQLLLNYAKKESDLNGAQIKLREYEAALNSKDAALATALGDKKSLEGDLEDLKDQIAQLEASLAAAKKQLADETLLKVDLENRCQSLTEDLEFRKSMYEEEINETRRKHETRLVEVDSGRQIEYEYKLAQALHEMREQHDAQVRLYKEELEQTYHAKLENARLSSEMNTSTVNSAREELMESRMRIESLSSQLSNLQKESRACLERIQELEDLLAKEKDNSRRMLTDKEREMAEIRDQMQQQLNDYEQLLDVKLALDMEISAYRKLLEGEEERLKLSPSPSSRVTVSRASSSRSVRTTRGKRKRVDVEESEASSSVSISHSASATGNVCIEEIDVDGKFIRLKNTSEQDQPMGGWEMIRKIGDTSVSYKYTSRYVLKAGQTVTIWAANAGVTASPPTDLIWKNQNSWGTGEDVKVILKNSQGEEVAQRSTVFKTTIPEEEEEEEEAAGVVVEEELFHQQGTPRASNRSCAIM
Chain of UniProt P49006 (P49006 whole entry, looked up): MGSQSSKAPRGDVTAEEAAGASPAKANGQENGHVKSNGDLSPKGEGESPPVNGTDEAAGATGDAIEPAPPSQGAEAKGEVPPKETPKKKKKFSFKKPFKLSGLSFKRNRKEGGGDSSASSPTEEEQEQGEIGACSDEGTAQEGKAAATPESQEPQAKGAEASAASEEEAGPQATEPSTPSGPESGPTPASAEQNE
Chain of UniProt Q8NHS3 (Q8NHS3 whole entry, looked up): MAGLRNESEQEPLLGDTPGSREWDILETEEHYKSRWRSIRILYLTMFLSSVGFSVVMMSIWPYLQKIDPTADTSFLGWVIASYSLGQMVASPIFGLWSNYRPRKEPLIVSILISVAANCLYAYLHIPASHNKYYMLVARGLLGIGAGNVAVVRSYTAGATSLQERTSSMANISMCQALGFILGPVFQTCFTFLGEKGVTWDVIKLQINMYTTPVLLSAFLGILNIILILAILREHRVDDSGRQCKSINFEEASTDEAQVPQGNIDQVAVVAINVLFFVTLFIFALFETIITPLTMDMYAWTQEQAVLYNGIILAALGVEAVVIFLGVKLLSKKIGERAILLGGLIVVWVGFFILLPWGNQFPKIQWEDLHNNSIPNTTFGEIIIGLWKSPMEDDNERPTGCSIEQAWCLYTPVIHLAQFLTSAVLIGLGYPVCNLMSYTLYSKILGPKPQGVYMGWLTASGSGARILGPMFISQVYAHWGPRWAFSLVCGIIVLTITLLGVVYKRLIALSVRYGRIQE
Chain of UniProt Q08334 (Q08334 whole entry, looked up): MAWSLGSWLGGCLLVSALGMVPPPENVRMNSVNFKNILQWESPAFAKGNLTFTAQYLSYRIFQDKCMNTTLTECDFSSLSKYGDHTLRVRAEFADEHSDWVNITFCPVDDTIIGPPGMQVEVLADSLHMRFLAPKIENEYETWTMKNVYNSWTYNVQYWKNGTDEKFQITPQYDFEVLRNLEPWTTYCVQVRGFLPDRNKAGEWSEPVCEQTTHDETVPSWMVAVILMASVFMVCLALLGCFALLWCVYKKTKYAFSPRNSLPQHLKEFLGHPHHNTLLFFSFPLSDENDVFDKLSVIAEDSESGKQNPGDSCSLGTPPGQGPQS
Chain of UniProt P11717 (P11717 whole entry, looked up): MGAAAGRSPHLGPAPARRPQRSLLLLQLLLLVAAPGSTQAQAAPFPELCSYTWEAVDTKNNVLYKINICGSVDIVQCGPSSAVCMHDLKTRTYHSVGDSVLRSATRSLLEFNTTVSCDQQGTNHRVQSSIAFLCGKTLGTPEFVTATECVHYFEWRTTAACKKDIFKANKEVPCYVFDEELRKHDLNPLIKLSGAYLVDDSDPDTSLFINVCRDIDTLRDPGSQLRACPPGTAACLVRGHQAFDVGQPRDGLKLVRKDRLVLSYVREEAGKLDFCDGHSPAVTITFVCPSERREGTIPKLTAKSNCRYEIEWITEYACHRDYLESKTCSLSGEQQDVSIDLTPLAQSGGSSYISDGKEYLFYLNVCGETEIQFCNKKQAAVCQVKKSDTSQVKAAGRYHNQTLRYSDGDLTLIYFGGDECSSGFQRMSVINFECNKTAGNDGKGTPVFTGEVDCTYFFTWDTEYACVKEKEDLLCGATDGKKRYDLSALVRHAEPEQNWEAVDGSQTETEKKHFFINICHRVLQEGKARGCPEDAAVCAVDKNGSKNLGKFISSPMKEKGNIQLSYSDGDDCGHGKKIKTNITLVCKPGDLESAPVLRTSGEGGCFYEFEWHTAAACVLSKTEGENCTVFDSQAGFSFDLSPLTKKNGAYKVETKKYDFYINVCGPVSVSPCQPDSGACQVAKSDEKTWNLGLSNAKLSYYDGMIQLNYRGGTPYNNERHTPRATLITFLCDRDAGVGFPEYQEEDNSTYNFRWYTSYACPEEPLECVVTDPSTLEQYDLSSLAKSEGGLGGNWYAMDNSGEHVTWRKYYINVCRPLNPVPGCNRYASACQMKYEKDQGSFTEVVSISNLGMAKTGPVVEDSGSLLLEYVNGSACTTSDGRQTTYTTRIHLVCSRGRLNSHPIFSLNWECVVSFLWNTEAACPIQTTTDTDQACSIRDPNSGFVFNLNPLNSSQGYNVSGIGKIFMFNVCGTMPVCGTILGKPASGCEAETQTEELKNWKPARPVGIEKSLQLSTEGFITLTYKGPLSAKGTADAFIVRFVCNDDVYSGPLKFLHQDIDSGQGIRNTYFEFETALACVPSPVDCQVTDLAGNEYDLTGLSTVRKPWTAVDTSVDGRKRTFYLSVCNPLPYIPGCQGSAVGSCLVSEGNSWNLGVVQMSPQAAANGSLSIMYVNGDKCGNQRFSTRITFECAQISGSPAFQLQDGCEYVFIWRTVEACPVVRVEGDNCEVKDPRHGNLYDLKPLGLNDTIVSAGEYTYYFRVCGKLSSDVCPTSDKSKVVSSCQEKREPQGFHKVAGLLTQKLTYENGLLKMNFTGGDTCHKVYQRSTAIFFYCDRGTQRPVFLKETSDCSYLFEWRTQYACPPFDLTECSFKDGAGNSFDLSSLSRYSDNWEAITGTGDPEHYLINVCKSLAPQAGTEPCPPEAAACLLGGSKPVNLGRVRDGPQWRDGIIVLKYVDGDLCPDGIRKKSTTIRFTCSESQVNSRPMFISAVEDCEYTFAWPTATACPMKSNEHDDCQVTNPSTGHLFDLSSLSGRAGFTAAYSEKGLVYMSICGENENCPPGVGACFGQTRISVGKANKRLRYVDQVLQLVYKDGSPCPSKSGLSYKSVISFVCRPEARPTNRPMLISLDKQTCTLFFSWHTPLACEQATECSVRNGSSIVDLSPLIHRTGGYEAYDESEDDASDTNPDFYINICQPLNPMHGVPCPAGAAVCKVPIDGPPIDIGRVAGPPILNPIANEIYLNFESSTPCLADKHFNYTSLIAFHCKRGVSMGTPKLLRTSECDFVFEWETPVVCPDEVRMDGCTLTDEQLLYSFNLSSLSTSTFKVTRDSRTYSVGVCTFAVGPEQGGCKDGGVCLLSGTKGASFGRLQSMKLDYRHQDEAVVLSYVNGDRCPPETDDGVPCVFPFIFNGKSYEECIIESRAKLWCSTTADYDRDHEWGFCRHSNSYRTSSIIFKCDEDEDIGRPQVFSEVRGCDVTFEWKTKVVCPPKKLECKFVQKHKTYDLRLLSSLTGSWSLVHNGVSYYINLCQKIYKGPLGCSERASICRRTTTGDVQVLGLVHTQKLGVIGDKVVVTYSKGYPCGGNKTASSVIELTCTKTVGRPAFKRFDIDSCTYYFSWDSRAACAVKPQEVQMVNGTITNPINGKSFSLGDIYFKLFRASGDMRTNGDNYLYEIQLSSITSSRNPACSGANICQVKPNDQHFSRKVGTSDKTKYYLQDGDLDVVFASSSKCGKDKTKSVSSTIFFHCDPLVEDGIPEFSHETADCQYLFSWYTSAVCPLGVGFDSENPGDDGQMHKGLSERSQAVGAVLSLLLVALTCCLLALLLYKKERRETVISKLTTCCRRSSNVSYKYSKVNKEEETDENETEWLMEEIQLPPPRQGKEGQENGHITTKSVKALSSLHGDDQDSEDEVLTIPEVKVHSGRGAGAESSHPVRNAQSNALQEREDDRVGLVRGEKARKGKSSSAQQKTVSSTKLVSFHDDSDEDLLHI
Chain of UniProt P43362 (P43362 whole entry, looked up): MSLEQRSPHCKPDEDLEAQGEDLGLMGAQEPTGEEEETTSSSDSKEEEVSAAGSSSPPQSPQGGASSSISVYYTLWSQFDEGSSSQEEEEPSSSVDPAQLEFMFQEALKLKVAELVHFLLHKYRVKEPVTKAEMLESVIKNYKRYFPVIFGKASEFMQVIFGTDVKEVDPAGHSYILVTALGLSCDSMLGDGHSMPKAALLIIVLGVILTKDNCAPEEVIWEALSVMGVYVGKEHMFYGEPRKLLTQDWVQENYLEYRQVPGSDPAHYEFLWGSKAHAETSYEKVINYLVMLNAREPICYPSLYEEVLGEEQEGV
Chain of UniProt P33947 (P33947 whole entry, looked up): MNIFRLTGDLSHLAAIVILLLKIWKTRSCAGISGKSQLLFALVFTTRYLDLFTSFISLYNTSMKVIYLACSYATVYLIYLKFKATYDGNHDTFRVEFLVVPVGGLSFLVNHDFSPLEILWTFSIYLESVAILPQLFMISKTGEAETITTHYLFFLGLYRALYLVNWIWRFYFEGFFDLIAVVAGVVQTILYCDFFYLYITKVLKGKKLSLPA

These targets were tested with c1cn2cc(-c3ccc4cn[nH]c4c3)nc(Nc3ccc(N4CCOCC4)cc3)c2n1 [entospletinib] (assay: log2 fold change, soluble protein after heating vs DMSO (PISA); higher = thermal stabilisation; K562 cells, 10 uM, 30 min; active = over 0.2 and 3.5 SD of the protein, either way, in both replicates (recomputed)).
Summary of the method: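 For each measurement, 10 μM compound was applied for 30 min to K562 cells at 2×10^6 cells/mL. Aliquots were heated for 3 min across 48°C-58°C, pooled, and extracted in PBS with 0.5% NP-40 at 4°C; the supernatant after 21,000xg for 90 min was soluble protein. This was quantified by TMTpro 16plex LC-MS/MS with channel sums equalised, and thermal stability was reported relative to control samples from duplicates, on a log2 fold-change scale.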
Target LSS (UniProt P48449) has a log2 fold change of 0.004. With LMBRD1 (UniProt Q9NUN5) the log2 fold change was -0.03. MICU2 (UniProt Q8IYU8) was tested, and the log2 fold change was 0.019. LRFN1 (UniProt Q9P244) showed a log2 fold change of -0.031. In the case of MDN1 (UniProt Q9NU22), the log2 fold change is reported as -0.123. Work on MAIP1 (UniProt Q8WWC4) yielded a log2 fold change of -0.003. Target MICOS13 (UniProt Q5XKP0) has a log2 fold change of 0.049. With IPO7 (UniProt O95373) the log2 fold change was 0.027. Work on KDELR2 (UniProt P33947) yielded a log2 fold change of 0.101. In the case of LUC7L2 (UniProt Q9Y383), the log2 fold change is reported as 0. MARCKSL1 (UniProt P49006) was tested, and the log2 fold change was -0.005. IGF2R (UniProt P11717) showed a log2 fold change of -0.004. MAGOHB (UniProt Q96A72) was tested, and the log2 fold change was 0.097. LBR (UniProt Q14739) gave a log2 fold change of -0.174. Target IRAK4 (UniProt Q9NWZ3) has a log2 fold change of 0.096. LDAH isoform 2 (UniProt Q9H6V9) showed a log2 fold change of 0.016. IL10RB (UniProt Q08334) showed a log2 fold change of 0.027. LONP2 (UniProt Q86WA8) showed a log2 fold change of -0.001. Target LARP4B (UniProt Q92615) has a log2 fold change of 0.063. Target KTN1 (UniProt Q86UP2) has a log2 fold change of -0.043. With MIEF1 (UniProt Q9NQG6) the log2 fold change was 0.032. With LYN (UniProt P07948) the log2 fold change was -0.024. For LMBRD2 (UniProt Q68DH5), the log2 fold change was 0.024. KIZ (UniProt Q2M2Z5) was tested, and the log2 fold change was -0.105. With LARP1 (UniProt Q6PKG0) the log2 fold change was 0.028. With MFSD8 (UniProt Q8NHS3) the log2 fold change was 0.053. MAGEA9 (UniProt P43362) was tested, and the log2 fold change was 0.083. Target KIF21A isoform 4 (UniProt Q7Z4S6) has a log2 fold change of 0.018. For LMNB1 (UniProt P20700), the log2 fold change was -0.01. Target IPO13 (UniProt O94829) has a log2 fold change of 0.106. With KIF13A (UniProt Q9H1H9) the log2 fold change was 0.066. For KIF3B (UniProt O15066), the log2 fold change was 0.23. In the case of KNTC1 (UniProt P50748), the log2 fold change is reported as 0. In the case of IMMT isoform 2 (UniProt Q16891), the log2 fold change is reported as -0.053.
